{
  "source": "PubChem BioAssay AID1850",
  "about": "(Southern Research Specialized Biocontainment Screening …, 2009)",
  "note": "Screen size: about 310,000 compounds; about 1,000 (0.32%) were called active. No rule for the calls is given here. These entries were drawn from the full list. Results with a measured potency or affinity are listed apart.",
  "data": [
    {"experiment": "Inhibition of PhoP regulon, Salmonella typhi GFP reporter cells, confirmation, 4 h (AID 1850);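 also: 0% = induced wells with vehicle and 100% = uninduced wells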", "settings": "Salmonella Typhi PhoP-promoter GFP reporter, fluorescence, at 50 µM, active compounds read high", "values": [
      {"smiles": "CC(=O)c1cnc2nc(C(F)(F)F)nn2c1C", "inhibition": "-10.3% (inactive)"},
      {"smiles": "CCCn1c2c(c(=N)c3c1CCC3)CCC2", "inhibition": "-2.65% (inactive)"},
      {"smiles": "CCCCCCCCn1c2c(c(=N)c3c1CCC3)CCCC2", "inhibition": "-5.2% (inactive)"},
      {"smiles": "CCCCn1c2c(c(=N)c3c1CCC3)CCC2", "inhibition": "-3.76% (inactive)"},
      {"smiles": "CCCCCCn1c2c(c(=N)c3c1CCC3)CCC2", "inhibition": "12% (inactive)"},
      {"smiles": "CC(NC(=O)CNC(=O)c1sc2ccccc2c1Cl)c1ccc(S(N)(=O)=O)cc1", "note": "(stereo unspecified)", "inhibition": "3.29% (inactive)"},
      {"smiles": "CC1=CC(C)(C(Cl)Cl)C(C)=CC1=O", "note": "(stereo unspecified)", "inhibition": "-0.04% (inactive)"},
      {"smiles": "Cc1cc(C)c(NC(=O)CSc2nnc(CNC(=O)c3c(F)cccc3Cl)o2)c(C)c1", "inhibition": "1.72% (inactive)"},
      {"smiles": "CC(=O)N(C)C1=C(O)c2ccccc2C(=O)C1=O", "inhibition": "-5.54% (inactive)"},
      {"smiles": "CC(=O)C(C(C)=O)C1(O)C(=O)c2ccccc2C1=O", "inhibition": "-7.03% (inactive)"},
      {"smiles": "COc1ccc(CC(=O)Nc2ccc(S(=O)(=O)Nc3ncccn3)cc2)cc1", "inhibition": "-0.86% (inactive)"},
      {"smiles": "S=C(Nc1ccccc1)NC1CCN(Cc2ccccc2)CC1", "inhibition": "2.12% (inactive)"},
      {"smiles": "S=C(Nc1ccc(Cl)cc1)NC1CCN(Cc2ccccc2)CC1", "inhibition": "1.82% (inactive)"},
      {"smiles": "Cc1ccc(NC(=S)NC2CCN(Cc3ccccc3)CC2)cc1C", "inhibition": "7.22% (inactive)"},
      {"smiles": "Fc1ccc(NC(=S)NC2CCN(Cc3ccccc3)CC2)cc1", "inhibition": "17.7% (inactive)"},
      {"smiles": "COc1ccc(CSc2nnc(Cc3sc(-c4ccccc4)nc3-c3ccccc3)o2)cc1", "inhibition": "7.93% (inactive)"},
      {"smiles": "NS(=O)(=O)c1ccc(NC(=S)N2CCN(Cc3ccc4c(c3)OCO4)CC2)cc1", "inhibition": "3.73% (inactive)"},
      {"smiles": "CC1Oc2ccccc2N(CC(=O)Nc2ccccc2F)C1=O", "note": "(stereo unspecified)", "inhibition": "-6.46% (inactive)"},
      {"smiles": "Cc1cn(C2OC(COC(=O)c3ccccc3)C(O)C2O)c(=O)[nH]c1=O", "note": "(stereo unspecified)", "inhibition": "-7.25% (inactive)"},
      {"smiles": "COc1cc([N+](=O)[O-])ccc1NC(=O)CSc1nnc(C)c(C)n1", "inhibition": "13.2% (inactive)"},
      {"smiles": "CSc1ccc(/C=C/C(=O)NC(=O)c2ccccc2O)cc1", "inhibition": "13.3% (inactive)"},
      {"smiles": "c1ccc2c(-c3cc(C4CCNCC4)[nH]n3)cccc2c1", "inhibition": "-4.64% (inactive)"},
      {"smiles": "Clc1ccc(-c2cc(C3CCNCC3)[nH]n2)cc1", "inhibition": "13.5% (inactive)"},
      {"smiles": "CCOc1cccc(-c2c(C(=O)N/N=C(\\C)c3ccncc3)nnn2-c2nonc2N)c1", "inhibition": "0% (inactive)"},
      {"smiles": "COc1ccc(CN2CCNC(=O)C2CC(=O)N(C)Cc2ccon2)c(OC)c1", "note": "(stereo unspecified)", "inhibition": "-0.06% (inactive)"},
      {"smiles": "CC1SC(c2ccc(F)cc2)N(CCc2ccccc2)C1=O", "note": "(stereo unspecified)", "inhibition": "11.2% (inactive)"},
      {"smiles": "O=C(COc1ccccc1Br)c1ccc(O)cc1O", "inhibition": "-2.5% (inactive)"},
      {"smiles": "N=c1c(C(=O)NCc2ccco2)cc2c(=O)n3ccccc3nc2n1CC1CCCO1", "note": "(stereo unspecified)", "inhibition": "-2.9% (inactive)"},
      {"smiles": "Cc1ccc(CNC(=O)c2cc3c(s2)CS(=O)(=O)C3)cc1", "inhibition": "-3.03% (inactive)"},
      {"smiles": "CSc1nc2ccc(Br)cc2[nH]1", "inhibition": "2.46% (inactive)"},
      {"smiles": "Clc1cc2nc(-c3cccnc3Cl)[nH]c2cc1Cl", "inhibition": "-3.66% (inactive)"},
      {"smiles": "Cn1c(=O)oc2cc(S(=O)(=O)Nc3ccccc3O)ccc21", "inhibition": "-2.19% (inactive)"},
      {"smiles": "Clc1ccc(OCCN2CCCCC2)cc1Cl", "inhibition": "15% (inactive)"},
      {"smiles": "CN1CCN(CCOc2ccc(Cl)c(Cl)c2)CC1", "inhibition": "8.06% (inactive)"},
      {"smiles": "Cc1cc(OCCCN2CCCC2)ccc1Cl", "inhibition": "1.13% (inactive)"},
      {"smiles": "Cc1cc(OCCN2CCOCC2)ccc1Cl", "inhibition": "-0.55% (inactive)"},
      {"smiles": "CCCn1c2ccccc2c2nnc(SCC(=O)Nc3ncccn3)nc21", "inhibition": "1.55% (inactive)"},
      {"smiles": "CN(C)CCCn1c2c(c(SCC(=O)Nc3nccs3)nc1=O)CCC2", "inhibition": "-3.03% (inactive)"},
      {"smiles": "O=C(Nc1cccc(Cl)c1)N1CCN(c2ncccn2)CC1", "inhibition": "8.55% (inactive)"},
      {"smiles": "COc1ccc(CC(=O)NCC(=O)N/N=C/c2ccc(C)o2)cc1", "inhibition": "-9.36% (inactive)"},
      {"smiles": "C=CCNC(=S)NCc1cccnc1", "inhibition": "-7.66% (inactive)"},
      {"smiles": "O=C(NNC(=O)C1CCCCC1)c1ccc(Br)cc1", "inhibition": "-2.98% (inactive)"},
      {"smiles": "C/C(=N\\NC(=O)c1ccc(Cl)c(Cl)c1)c1ccccn1", "inhibition": "3.95% (inactive)"},
      {"smiles": "C/C(=N\\NC(=O)c1cc(Br)ccc1O)c1ccccn1", "inhibition": "1.41% (inactive)"},
      {"smiles": "C/C(=N\\NC(=O)c1ccccn1)c1ccc(Cl)cc1", "inhibition": "0.75% (inactive)"},
      {"smiles": "C/C(=N\\NC(=O)c1ccc(F)cc1)c1ccccn1", "inhibition": "-3.7% (inactive)"},
      {"smiles": "COc1ccc(CCN2CC(C(=O)NCCc3ccccc3C)CCC2=O)cc1", "note": "(stereo unspecified)", "inhibition": "0.24% (inactive)"},
      {"smiles": "Oc1cccc(C=NCc2ccccc2)c1", "inhibition": "-11.2% (inactive)"},
      {"smiles": "O/N=C/c1cc(Br)ccc1OCc1ccc(F)cc1", "inhibition": "3.46% (inactive)"},
      {"smiles": "COc1cc(Br)cc(/C=N/NC(=O)Cc2ccccc2)c1O", "inhibition": "5.08% (inactive)"},
      {"smiles": "CN(/N=C/c1cc(Br)cc(Br)c1O)c1ccccc1", "inhibition": "2.46% (inactive)"},
      {"smiles": "Oc1c(C=NCc2ccc(F)cc2)[nH]c2ccc(Br)c(Cl)c12", "inhibition": "-22.5% (inactive)"},
      {"smiles": "O=C(Cc1ccccc1)N/N=C/c1cc(Br)cc(Br)c1O", "inhibition": "6.54% (inactive)"},
      {"smiles": "Oc1cccc(/C=N/N=C/c2cccc(O)c2O)c1O", "inhibition": "21.8% (inactive)"},
      {"smiles": "Oc1c(Br)cc(Br)cc1/C=N/N1CCN(Cc2ccccc2)CC1", "inhibition": "-8.57% (inactive)"},
      {"smiles": "CCN(CC)CC(C)CNC(=O)CC(C(=O)N1CCc2ccccc21)n1ccnc1", "note": "(stereo unspecified)", "inhibition": "-1.96% (inactive)"},
      {"smiles": "CC1(C)C2(C#N)C(N)=NC3(OCCO3)C12C#N", "note": "(stereo unspecified)", "inhibition": "4.42% (inactive)"},
      {"smiles": "Cc1ccc(S(=O)(=O)N(C)c2ccc(N)cc2)cc1", "inhibition": "8.98% (inactive)"},
      {"smiles": "Cc1ccc2nc(SCc3nc4cc(Cl)ccc4c(=O)[nH]3)[nH]c2c1", "inhibition": "-3.53% (inactive)"},
      {"smiles": "COc1cccc(C2C(=O)N(C3CCCCC3)CC(=O)N2Cc2ccc(F)cc2)c1", "note": "(stereo unspecified)", "inhibition": "-2.24% (inactive)"},
      {"smiles": "CC[N+](C)(C)CC/C=C1/c2ccccc2Sc2ccc(Cl)cc21", "inhibition": "5.02% (inactive)"},
      {"smiles": "C[N+](C)(C)CC/C=C1/c2ccccc2CSc2ccccc21", "inhibition": "-7.79% (inactive)"},
      {"smiles": "OCCN1CCN(CC/C=C2/c3ccccc3Sc3ccc(Cl)cc32)CC1", "inhibition": "5.06% (inactive)"},
      {"smiles": "CN1CCN(CC/C=C2/c3ccccc3Sc3ccc(S(=O)(=O)N(C)C)cc32)CC1", "inhibition": "3.38% (inactive)"},
      {"smiles": "CN1CCN(CCC=C2c3ccccc3Sc3ccc(S(=O)(=O)N(C)C)cc32)CC1", "inhibition": "-2.21% (inactive)"},
      {"smiles": "OCCN1CCN(CC/C=C2/c3ccccc3Sc3ccc(C(F)(F)F)cc32)CC1", "inhibition": "-0.41% (inactive)"}
    ]}
  ]
}
